High-throughput results deposited in PubChem by National Center for Advancing Translational Sciences (NCATS).
NPC1 prom act = activators of NPC1 promoter; Huh7 NPC1 promoter luciferase reporter, 24 h; Potency, µM (doses to about 9.22 µM), for inactives: at the highest dose activation, actives largely listed as activators; 320,000 compounds, 2.4% hits; note: % of control where 0% means no effect; nearly all actives have a fitted effect of over 60% in size
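Luciferase expression driven by the NPC1 promoter was measured in stably transfected Huh7 cells after a 24 h compound incubation, using a luciferase reagent and a luminescence read.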
Rab9 promoter act = activates the Rab9 promoter; Huh7 Rab9 promoter-luciferase reporter, luminescence, 24 h; 320,000 compounds, 2.8% hits; AID 485297; Potency, µM (highest dose often 9.22 µM), without a hit: at the top dose activation, negative = inhibition, most hits filed as activators; note: % of control where 0% means no effect; nearly all actives have a fitted effect of over 60% in size
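Huh7 reporter line, Rab9 promoter upstream of luciferase. Compound exposure 24 h at 37 °C in reduced-serum medium with 10% FBS. Read-out: luminescence.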
ELG1 genotox = genotoxicity induction in ELG1-luciferase HEK293T cells. AID 504466. Potency, µM (highest dose often 46 µM), without a hit: top-dose activity change, positive = activation, most hits filed as activators. HEK293T ELG1-luciferase reporter, luminescence, 16 h. 330,000 compounds, 1.3% hits; note: % of control where 0% means no effect; nearly all actives have a fitted effect of over 60% in size
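Genotoxicity was scored as increased ELG1-luciferase reporter signal, measured by ONE-Glo luminescence (30 min, room temperature). Compound or vehicle exposure of the HEK293T reporter cells lasted 16 hr at 37°C.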
FLuc counter = inhibits or activates purified firefly luciferase, miR-21 counter-screen | purified FLuc, Km substrates, luminescence inhibition | Potency, µM (doses to about 57.5 µM), inactives show at the highest dose activity change, negative = inhibition, most hits filed as inhibitors | 360,000 compounds, 6.9% hits;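 note: plate controls were vehicle for no effect and reference inhibitor for full effect; nearly all actives have a fitted effect of over 55% in size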
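Biochemical qHTS of compounds, final roughly 60 µM downward over six points, against 10 nM purified firefly luciferase using Km concentrations of substrates (10 uM D-luciferin, 10 uM ATP) in Tris acetate pH 7.5 buffer; luminescence output.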
SMN2 splice enh = SMN2 splice variant enhancement. HEK293 SMN2-luciferase splicing reporter, luminescence, 30-36 h. Potency, µM (top dose mostly 46.1 µM), for inactives: top-dose activity change, positive = activation, actives largely listed as activators. 210,000 compounds, 2.8% hits. AID 1458; note: % of control where 0% means no effect; nearly all actives have a fitted effect of over 55% in size
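HEK293 cells carry an SMN2 minigene-luciferase reporter in which exon 7 inclusion puts luciferase in frame. Cells were seeded at 2000 cells/well, attached for 10-12 hours, then exposed to compounds for 30-36 hours at 37C before ONE-Glo luminescence.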
ELG1 repair inh = blocks ELG1-dependent DNA repair in HEK293T cells; HEK293T ELG1-luciferase reporter, luminescence, 16 h; DNA damage induced by 5-fluorouridine; Potency, µM (highest dose often 46.1 µM), for inactives: top-dose activity change, negative = inhibition, actives largely listed as inhibitors; 330,000 compounds, 2.3% hits; AID 504467; note: % is set by controls: 0 for no effect and ±100 for the full control effect; nearly all actives have a fitted effect of over 55% in size
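Step one: seed 2,000 cells per well. Step two: pin-transfer compound or DMSO alongside 5-fluorouridine. Step three: incubate 16 hr, 37 °C, 5% CO2. Step four: add ONE-Glo, wait 30 min, read luminescence.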
ELG1 FLuc counter = luciferase inhibition in cell-free luciferin readout for ELG1 hits; 350 compounds, 3% hits; cell-free firefly luciferase luminescence counter-screen, ViewLux; shares compounds with ELG1 repair inh; Potency, µM (top dose mostly 46.1 µM), for the others: at the top dose activity change, negative = inhibition, hits mostly inhibitors; note: % is set by controls: 0 for no effect and ±100 for the full control effect
ELG1-Luc inh = human ELG1 repair inhibition, luciferase-tagged ELG1 confirmation | shares compounds with ELG1 repair inh | HEK293T ELG1-luciferase levels, luminescence; cells co-treated with 5-fluorouridine | Potency, µM (doses to about 46.1 µM), without a hit: top-dose activity change, negative = inhibition, actives largely listed as inhibitors | 670 compounds, 68% hits | AID 624248; note: % is set by controls: 0 for no effect and ±100 for the full control effect; nearly all actives have a fitted effect of over 55% in size
ELG1 MMS Luc = inhibits ELG1-dependent repair under MMS stimulation in HEK293T cells | shares compounds with ELG1 repair inh | Potency, µM (series often up to 46.1 µM), inactives show at the highest dose activity change, negative = inhibition, usual class: inhibitors | AID 624249 | HEK293T luciferase-tagged ELG1 level, MMS stimulated | 670 compounds, 53% hits; note: % is set by controls: 0 for no effect and ±100 for the full control effect; nearly all actives have a fitted effect of over 60% in size
ELG1 5FU viab = confirmation of ELG1 repair inhibitors: viability with 5FU; 670 tested, under 10 active; cell viability with 5-FU, ELG1-dependent repair; Potency, µM (titrated, usually from 46.1 µM), inactives show top-dose activity change, negative = viability loss, usual class: cytotoxic; AID 624250; shares compounds with ELG1 repair inh;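 note: ELG1-luc HEK293T cells cotreated with 5-fluorouridine at 10 µM final; viability measured 16 h after compound addition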
ELG1 MMS viab = confirmation of ELG1 repair inhibitors: viability with MMS. shares compounds with ELG1 repair inh. Cell viability with MMS, ELG1-dependent DNA repair. Potency, µM (doses to about 46.1 µM), inactives show at the top dose activity change, negative = viability loss, hits mostly cytotoxic. 670 compounds, 33% hits;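 note: ELG1-luc HEK293T cells co-treated with 10 µM MMS; viability read 16 h after compound addition; % is set by controls: 0 for no effect and ±100 for the full control effect; nearly all actives have a fitted effect of over 60% in size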
Cell viab unstim = affects unstimulated cell viability, ELG1 hit counter-screen; 900 compounds, 8% hits; cell viability counter-screen, unstimulated, luminescence; Potency, µM (highest dose often 45.9 µM), without a hit: top-dose activity change, negative = loss of viability, usual class: cytotoxic; shares compounds with ELG1 repair inh;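 note: compound exposure lasted 16 hours before reading; % is set by controls: 0 for no effect and ±100 for the full control effect; nearly all actives have a fitted effect of over 55% in size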
FLuc enzyme = counter-screen for ELG1 repair inhibitors: firefly luciferase inhibition. Potency, µM (series often up to 57.5 µM), without a hit: at the highest dose activity, negative = inhibition, usual class: inhibitors. purified firefly luciferase, luminescence counter-screen. AID 624253. shares compounds with ELG1 repair inh. 350 compounds, 10% hits; note: % is set by controls: 0 for no effect and ±100 for the full control effect
* marks the source's active call; other numbers are inactive results; u = inconclusive; x = no result shown; [ ] = remark or other dose. A selection: hits, their analogues and other compounds. The true share with any hit is near 9.2%. Calls come from the whole dose curve; as a rule, active = well fitted curve in the direction sought with a large enough effect; inconclusive = small, poorly fitted or top-dose-only effect, or another doubt; inactive = no such curve, though single readings can be large; an effect the other way counts as inactive or inconclusive. Potency is the fitted concentration of half-maximal effect.

SMILES	NPC1 prom act	Rab9 promoter act	ELG1 genotox	FLuc counter	SMN2 splice enh	ELG1 repair inh	ELG1 FLuc counter	ELG1-Luc inh	ELG1 MMS Luc	ELG1 5FU viab	ELG1 MMS viab	Cell viab unstim	FLuc enzyme
CSCC(CO)NS(=O)(=O)c1ccc(C)cc1 (centres undefined)	1.4%	-2.4%	-4.1%	-0.7%	x	-5.8%	x	x	x	x	x	x	x
CCCC(=O)N1CCc2cc(OC)c(OC)cc2C1COc1ccccc1OC (centres undefined)	-2.5%	-4.3%	0.3%	-3.0%	x	-8.1%	10.2%	8.89µM*	u	3.9%	u	-5.3%	-5.2%
O=C(C[n+]1ccccc1)N/N=C/c1cccs1	-2.0%	1.4%	-0.1%	3.2%	-0.6%	4.9%	x	x	x	x	x	x	x
C/C(Cl)=C\Cn1c(NCCc2ccccc2)nc2c1c(=O)n(C)c(=O)n2C	-24.9%	-34.5%	-13.3%	-5.7%	-63.8%	5.17µM*	-9.5%	12.6µM*	5µM*	-1.1%	u	u	-0.6%
C(=C\c1ccc2ccccc2n1)/c1cccnc1	x	x	x	x	x	x	-19.9%	x	x	x	x	u	0.291µM*
N#C/C(=C(\O)Cc1ccccc1)c1nc2ccccc2[nH]1	3.1%	-2.7%	u	-2.6%	-24.5%	u	x	x	x	x	x	x	x
CCCN1CCN(S(=O)(=O)c2ccc(-n3cnnn3)cc2)CC1	-4.2%	-4.7%	-1.5%	1.2%	x	13.3%	x	x	x	x	x	x	x
O=C(CN1C(=O)C(=O)N(Cc2ccco2)C1=O)NC1CCCCC1	-4.1%	1.3%	1.3%	-5.5%	9.4%	8.6%	x	x	x	x	x	x	x
O=C(Cn1nnc(-c2cccs2)n1)NCc1cccs1	-3.3%	13.1%	0.0%	-4.3%	4.3%	4.6%	x	x	x	x	x	x	x
C=CCn1c(SCC(=O)N2CC(=O)Nc3ccccc32)nc2scc(-c3ccccc3)c2c1=O	-2.9%	-0.4%	-2.9%	3.6%	2.2%	1.64µM*	x	22.3µM*	-7.0%	7.2%	-7.1%	u	x
